# According to the supplement of paper PMC6555819:
# Assays:
# Test in all cases: PBM binding z-score (relative to random genomic background probes); higher = stronger binding; sequences stand for … in GC…GCGATTGACAGCGTAGAATGAAGG
# [1] = system: PPARg:RXRa DBDmut IVT, anti-RXR (DBD mutation: RXRa K156A/R161A, NR concentration 270 nM, RXRa partner concentration 90 nM)
# Outline: (§1)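 Each nuclear receptor dimer, without ligand, was incubated for 1 h on custom Agilent 4×180K protein-binding microarrays. Binding was detected with antibodies against each partner (one per run), and scanned fluorescence was regression-normalized. The binding z-scores are referenced to random human genomic background probes.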
# [2] = system: PPARg:RXRa IVT, anti-PPARg (NR concentration 270 nM, RXRa partner concentration 90 nM)
# Outline: as §1
# [3] = system: PPARg DBDmut:RXRa IVT, anti-PPARg (DBD mutation: PPARg1 K132A/R137A, NR concentration 270 nM, RXRa partner concentration 90 nM)
# Outline: as §1
# [4] = system: PPARg DBDmut IVT, anti-PPARg (DBD mutation: PPARg1 K132A/R137A, NR concentration 270 nM)
# Outline: as §1
# [5] = system: PPARg homodimer (NR concentration 180 nM)
# Outline: as §1
# [6] = system: PXR:RXRa (NR concentration 270 nM, RXRa partner concentration 90 nM)
# Outline: as §1
# [7] = system: PXR homodimer (NR concentration 270 nM)
# Outline: as §1
# [8] = system: RARa:RXR (NR concentration 270 nM, RXRa partner concentration 90 nM)
# Outline: as §1
# [9] = system: RARa homodimer (NR concentration 270 nM)
# Outline: as §1
# [10] = system: RARb:RXRa (NR concentration 270 nM, RXRa partner concentration 90 nM)
# Outline: as §1
# [11] = system: RARb homodimer (NR concentration 270 nM)
# Outline: as §1
# [12] = system: RARg:RXRa (NR concentration 270 nM, RXRa partner concentration 90 nM)
# Outline: as §1
# [13] = system: RARg homodimer (NR concentration 270 nM)
# Outline: as §1
# [14] = system: RXRa DBDmut IVT, anti-RXR (DBD mutation: RXRa K156A/R161A, NR concentration 90 nM)
# Outline: as §1
# [15] = system: RXRa homodimer (NR concentration 180 nM)
# Outline: as §1
# [16] = system: THRa:RXRa (NR concentration 90 nM, RXRa partner concentration 90 nM)
# Outline: as §1
# [17] = system: THRa homodimer (NR concentration 90 nM)
# Outline: as §1
# [18] = system: VDR:RXRa (NR concentration 270 nM, RXRa partner concentration 90 nM)
# Outline: as §1
# [19] = system: VDR homodimer (NR concentration 270 nM)
# Outline: as §1
Sequence,PBM binding z-score [1],PBM binding z-score [2],PBM binding z-score [3],PBM binding z-score [4],PBM binding z-score [5],PBM binding z-score [6],PBM binding z-score [7],PBM binding z-score [8],PBM binding z-score [9],PBM binding z-score [10],PBM binding z-score [11],PBM binding z-score [12],PBM binding z-score [13],PBM binding z-score [14],PBM binding z-score [15],PBM binding z-score [16],PBM binding z-score [17],PBM binding z-score [18],PBM binding z-score [19]
TCTATTAGTTGAAGAGCAACCGACGAGTCCGTTT,2.11,-0.0307,-0.198,0.372,0.184,0.265,0.467,-0.0573,0.544,0.129,-0.385,-0.11,-0.0161,1.36,0.301,-0.14,-0.463,0.538,1.23
CAAACTAGGTCAAGAGGTCACAGTCCGCTTCCCG,8.51,8.53,3.61,2.62,6.23,5.99,1.56,7.64,2.8,5.67,5.76,7.87,7.83,2.79,7.55,4.57,3.21,–,3.7
GCTCGGAGGACCAGGTCAGAGCTTTGTCCGTAGA,-0.0233,-0.0399,-1.45,-1.52,-0.553,0.343,-0.875,0.505,-0.985,1.35,1.34,0.802,0.461,-0.305,0.617,1.73,0.402,-0.322,-0.425
CAAACTAGGTCAAAGGTCCAAGTCGAGCCAACCA,8.79,8.36,1.57,1.19,3.75,3.24,0.0421,5.03,0.553,4.19,3.54,4.98,5.05,2.31,5.69,3.15,0.728,3.41,1.77
CGTCCAAGGTCAATGCTAGTTCAGTGAAAGCATT,2.97,3.31,1.63,0.145,3.77,5.51,2.79,4.79,0.972,5.1,4.24,6.18,6.17,3.83,4.84,3.91,2.17,4.84,3.28
CTCGAAAGTTCGGTTGAGGTGAGTATACGGATAA,-0.462,0.288,-0.142,0.0612,0.083,1.14,0.236,1.8,-0.11,1.55,1.12,0.738,0.973,1.24,0.161,4.57,1.37,–,0.742
GCTGCTGGGTCAACTGATGGTCAGCTAAAGCTCG,3.67,3.45,0.524,-0.337,1.55,1.94,-0.46,2.61,-0.59,3.98,3.36,5.04,4.22,1.22,3.13,2.41,0.228,–,-0.125
CCTGCTAGGTCAATGGGCAGCTAAAGCAGCTCGC,3.7,3.4,-0.844,-1.02,0.228,0.352,-0.589,1.07,-0.679,3.6,2.4,3.12,4.03,0.674,1.35,1.99,0.0215,0.356,-0.152
GCTCGGAGGACAAGGTCAGAACTTTGTCCGTAGA,-0.664,0.754,-0.824,-0.981,0.718,1.87,-0.398,2,-0.812,3.2,2.83,3.15,3.26,0.38,2.6,2.67,0.989,1.37,0.595
TCATATAGGTAAAGGTGAAGGTCGAACGATATGA,4.25,4.21,1.49,1.44,1.37,1.57,0.53,2,0.708,2.45,2.28,2.15,2.07,0.787,2.51,1.82,0.00279,–,0.402
GCGACTGGGGCTAAGCAGGTTACCATAAGGTTGG,0.815,0.343,-0.64,-1.34,-0.237,-0.0501,-0.222,0.266,-0.85,0.544,0.946,0.126,0.179,-0.481,-0.00806,1.12,0.145,-0.0992,-0.2
AGAACGAGGGCAATGAGTTGATAGAACGGGTGGC,3.29,2.76,0.559,-0.194,0.0958,1.47,4.31,0.324,-0.124,1.83,0.861,1.14,1.61,2.13,0.744,0.969,-0.182,5.04,2.82
CCTGCTAGGTCAATGGTCTGCTAAAGCAGCTCGC,4.23,3.5,-0.516,-0.86,1.16,0.731,-0.482,1.36,-0.721,3.78,2.64,3.31,3.96,1.75,1.63,2.31,0.724,0.867,-0.14
TCTTATAGGTAAAGGTGAAAGTCGAACGATATGA,3.92,3.7,2,1.77,1.61,1.11,0.648,1.96,1.18,2.21,1.59,1.84,1.45,1.1,2.43,1.39,0.153,–,0.315
CCGATTGGGGCATAAGGTTACCATAAGCCAGCCC,1.21,1.53,-1.1,-1.31,0.682,0.17,-0.12,1.42,-0.579,1.66,1.76,1.79,1.12,0.0114,1.14,2.16,1.14,–,-0.374
